{"source": "PubChem BioAssay (EPA / NIEHS)", "note": "The source made the active and inactive calls. The calls were made as follows: active = hit-call score of the fitted dose curve at least 0.9, where 1 is the maximum; inactive = score below 0.9."}
{"read-out": "Vascular cell adhesion molecule 1 (VCAM1), VCAM1 (gene 7412)", "experiment": "BSK_CASM3C_VCAM1: BioMAP Diversity Plus: CASM3C Assay for Vascular cell adhesion molecule 1 (VCAM1) Biomarker Activity (AID 2283055);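 also: VCAM-1 protein level quantified by ELISA on the cells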", "settings": "primary human coronary artery smooth muscle cells; actives raise or lower the signal"}
{"smiles": "O=C(O)C1C2CCC(O2)C1C(=O)O", "note": "(stereo not drawn)", "outcome": "inactive"}
{"smiles": "Nc1ccc(Cl)cc1N", "AC50": "3.97 µM (active)"}
{"smiles": "OCCCl", "outcome": "inactive"}
{"smiles": "c1ccc2c(c1)-c1cccc3cccc-2c13", "outcome": "inactive"}
{"smiles": "CCCCCCCCn1sccc1=O", "AC50": "9.3 µM (active)"}
{"smiles": "c1ccc(C2CO2)cc1", "note": "(stereo not drawn)", "outcome": "inactive"}
{"smiles": "CC(C)(C)OOC(C)(C)CCC(C)(C)OOC(C)(C)C", "outcome": "inactive"}
{"smiles": "c1ccc2c(c1)oc1ccccc12", "outcome": "inactive"}
{"smiles": "CN(C)c1ccc(C(=O)c2ccc(N(C)C)cc2)cc1", "outcome": "inactive"}
{"smiles": "Oc1ccccc1Cl", "outcome": "inactive"}
{"smiles": "Clc1ccccc1Cl", "outcome": "inactive"}
{"smiles": "O=C(N[C@H](c1ccccc1)[C@@H]1CN2CCC1CC2)c1c(Cl)ccc(C(F)(F)F)c1Cl", "outcome": "inactive"}
{"smiles": "ClCCOCCCl", "outcome": "inactive"}
{"smiles": "Cc1ccc([N+](=O)[O-])cc1", "outcome": "inactive"}
{"smiles": "CO[C@@H]1[C@H](OC(=O)NC(=O)CCl)CC[C@]2(CO2)[C@H]1[C@@]1(C)O[C@@H]1CC=C(C)C", "AC50": "6.2 µM (active)"}
{"smiles": "Nc1ccc([N+](=O)[O-])cc1", "outcome": "inactive"}
{"smiles": "Nc1ccc(Oc2ccc(N)cc2)cc1", "outcome": "inactive"}
{"smiles": "CC(C)(O)c1cnn2c(-c3ccc(F)c(-c4c(F)cccc4C#N)c3)cnc2n1", "outcome": "inactive"}
{"smiles": "OCCCBr", "outcome": "inactive"}
{"smiles": "[O-][Cl+]O", "outcome": "inactive"}
{"smiles": "C1=Cc2cccc3cccc1c23", "outcome": "inactive"}
{"smiles": "CN(C)C(=O)Nc1ccc(Cl)cc1", "outcome": "inactive"}
{"smiles": "ClC1=C(Cl)C2(Cl)C3C(Cl)C=CC3C1(Cl)C2(Cl)Cl", "note": "(stereo not drawn)", "AC50": "30.2 µM (active)"}
{"smiles": "Cc1ccc(N=C=O)cc1N=C=O", "outcome": "inactive"}
{"smiles": "O=Cc1ccco1", "outcome": "inactive"}
{"smiles": "CCCSC(=O)N(CCC)CCC", "outcome": "inactive"}
{"smiles": "Clc1ccc(Cl)c(Cl)c1", "outcome": "inactive"}
{"smiles": "CCC12COCN1COC2", "outcome": "inactive"}
